# Unmarked numbers belong to inactive results. This is one part of the list. Activity calls are given as the source filed them.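 How the source made its calls, unless noted: active means inhibition above the hit cutoff set in the earlier primary screen (cut at about 27% in these data); inactive means the rest.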
# Assays:
# [1] = biological target: Protein phosphatase methylesterase 1 (Homo sapiens) (UniProt Q9Y570); assay: human PME-1 methylesterase inhibition confirmation – biochemical, fluorescence polarization, FP-Rh probe, triplicate (AID 2171); settings: recombinant PME-1, FP-Rh probe fluorescence polarization; at 5.9 µM; stronger effect = higher value;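 further: 0% = enzyme with DMSO and 100% = wells lacking PME-1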
# Protein phosphatase methylesterase 1 (Homo sapiens), sequence (Q9Y570 whole entry, looked up): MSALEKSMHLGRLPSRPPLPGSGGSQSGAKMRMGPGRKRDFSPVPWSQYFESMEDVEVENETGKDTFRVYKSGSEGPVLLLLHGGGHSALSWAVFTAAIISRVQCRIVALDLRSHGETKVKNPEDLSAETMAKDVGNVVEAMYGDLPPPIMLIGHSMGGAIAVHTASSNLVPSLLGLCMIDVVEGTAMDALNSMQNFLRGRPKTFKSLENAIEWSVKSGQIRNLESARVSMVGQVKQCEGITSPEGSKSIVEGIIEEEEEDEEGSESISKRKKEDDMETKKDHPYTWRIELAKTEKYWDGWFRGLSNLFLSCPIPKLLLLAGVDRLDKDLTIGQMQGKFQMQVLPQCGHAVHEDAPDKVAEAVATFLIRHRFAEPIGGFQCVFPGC
# [2] = biological target: Bcl-2-like protein 1 (Homo sapiens) (UniProt Q07817); assay: Bcl-xL BH3-peptide displacement, hit confirmation – biochemical, fluorescence polarization, counter-screen for MCL1 inhibitor project (AID 2166;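 active means inhibition above a cutoff equal to the mean inhibition of all tested compounds plus 3 SD, cut at about 30% in these data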); settings: GST-Bcl-xL / FITC-Bim BH3 peptide FP binding; at 10.9 µM; stronger effect = higher value
# Bcl-2-like protein 1 (Homo sapiens), sequence (Q07817 whole entry, looked up): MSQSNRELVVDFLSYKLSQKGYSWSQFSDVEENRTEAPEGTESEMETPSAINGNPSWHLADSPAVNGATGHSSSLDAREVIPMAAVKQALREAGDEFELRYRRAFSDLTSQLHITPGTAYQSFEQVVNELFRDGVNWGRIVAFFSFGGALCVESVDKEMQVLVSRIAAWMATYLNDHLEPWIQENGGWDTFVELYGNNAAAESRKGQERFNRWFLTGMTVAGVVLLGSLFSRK
# [3] = biological target: Induced myeloid leukemia cell differentiation protein Mcl-1 (Homo sapiens) (UniProt Q07820); assay: MCL1-BIM peptide interaction disruptors – biochemical, fluorescence polarization, triplicate, confirmation (AID 2168;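 active means inhibition above the average of all tested compounds plus 3 SD, cut at about 40% in these data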;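 further: 0% = DMSO wells and 100% = unlabeled Bim-BH3 control peptide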); settings: GST-MCL1 / FITC-Bim-BH3 fluorescence polarization; at 10.9 µM; stronger effect = higher value
# Induced myeloid leukemia cell differentiation protein Mcl-1 (Homo sapiens), sequence (Q07820 whole entry, looked up): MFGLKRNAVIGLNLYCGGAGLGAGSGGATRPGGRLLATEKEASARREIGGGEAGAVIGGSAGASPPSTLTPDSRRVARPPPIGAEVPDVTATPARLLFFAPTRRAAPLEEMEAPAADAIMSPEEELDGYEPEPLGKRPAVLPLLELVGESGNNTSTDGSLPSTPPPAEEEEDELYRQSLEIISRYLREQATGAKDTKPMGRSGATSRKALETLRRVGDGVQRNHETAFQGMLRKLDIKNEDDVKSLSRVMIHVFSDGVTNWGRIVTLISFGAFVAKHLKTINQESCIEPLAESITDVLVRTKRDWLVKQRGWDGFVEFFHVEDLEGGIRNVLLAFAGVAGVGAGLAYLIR
# [4] = biological target: Platelet-activating factor acetylhydrolase (Homo sapiens) (UniProt Q13093); assay: inhibition of plasma PAF acetylhydrolase – biochemical, fluorescence polarization, human, confirmation (AID 463230;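 active means mean inhibition of the triplicate above the hit cutoff set for the earlier primary screen, cut at about 25% in these data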;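 further: 0% = enzyme with DMSO and 100% = wells lacking pPAFAH enzyme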); settings: recombinant pPAFAH, FP-Rh probe fluorescence polarization; at 3.39 µM; stronger effect = higher value
# Platelet-activating factor acetylhydrolase (Homo sapiens), sequence (Q13093 whole entry, looked up): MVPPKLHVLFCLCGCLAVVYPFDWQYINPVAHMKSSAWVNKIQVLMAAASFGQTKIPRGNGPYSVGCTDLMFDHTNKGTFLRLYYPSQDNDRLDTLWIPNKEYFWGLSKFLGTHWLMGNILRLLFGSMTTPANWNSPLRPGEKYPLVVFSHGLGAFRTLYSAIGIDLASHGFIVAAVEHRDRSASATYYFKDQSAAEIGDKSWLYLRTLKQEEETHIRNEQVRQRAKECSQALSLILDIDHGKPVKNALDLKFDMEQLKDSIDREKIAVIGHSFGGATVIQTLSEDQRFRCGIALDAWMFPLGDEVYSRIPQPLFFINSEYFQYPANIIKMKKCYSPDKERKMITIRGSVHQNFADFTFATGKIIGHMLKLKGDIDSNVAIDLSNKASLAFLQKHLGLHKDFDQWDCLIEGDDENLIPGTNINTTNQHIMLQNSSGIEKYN
# [5] = blockers of IL-6 STAT3 signaling – U3A cells, luciferase, luminescence, confirmation (AID 1265;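 active means inhibition above the hit cutoff computed for the primary STAT3 screen, cut at about 44% in these data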;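 further: 0% = IL-6 plus DMSO and 100% = IL-6 plus nifuroxazide control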); settings: IL-6 STAT3 luciferase reporter, at 5.7 µM, stronger effect = higher value
# [6] = inhibition of TNF-alpha-driven NF-kB transcription – cell-based, HEK293T, luciferase, TNF-alpha stimulus, counter-screen for STAT3 inhibitor project, confirmation (AID 1308;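 active means inhibition above the mean of solvent-only control wells plus 3 SD, cutoff set per campaign, cut at about 13% in these data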;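 further: 0% = TNF-alpha with DMSO and 100% = TNF-alpha with MG high control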); settings: HEK293T NF-kB luciferase reporter, TNF-alpha induced; at 5.7 µM; stronger effect = higher value
# [7] = inhibition of STAT1-driven transcription – cell-based, NIH 3T3, luciferase luminescence, IFN-gamma, counter-screen for STAT3 inhibitor project, confirmation (AID 1317;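 active means inhibition above the mean plus 3 SD of solvent-only control wells, limit set per screening run, cut at about 16% in these data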;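 further: 0% = DMSO with IFN-gamma and 100% = nifuroxazide control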); settings: NIH 3T3 STAT1-luciferase reporter, IFN-gamma induced, at 5.7 µM, stronger effect = higher value
# [8] = StAR promoter reporter inhibitors, counter-screen for LRH-1 inverse agonist project, cell-based, luminescence, high throughput (AID 651611; in the data active means inhibition above about 28%); settings: StAR promoter luciferase reporter counterscreen, at 3.6 µM, stronger effect = higher value
# [9] = biological target: Nuclear receptor subfamily 5 group A member 2 (Homo sapiens) (UniProt O00482); assay: NR5A2 activity suppression in reporter cells – cell-based, luminescence, confirmation (AID 651613; in the data active means inhibition above about 42%;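 further: HEK293T cells co-transfected with LRH-1 and StAR promoter luciferase reporter; 0% = vehicle wells and 100% = parental cells lacking receptor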); settings: cell-based LRH-1 luciferase reporter, inverse agonism; at 3.6 µM; stronger effect = higher value
# Nuclear receptor subfamily 5 group A member 2 (Homo sapiens), sequence (O00482 whole entry, looked up): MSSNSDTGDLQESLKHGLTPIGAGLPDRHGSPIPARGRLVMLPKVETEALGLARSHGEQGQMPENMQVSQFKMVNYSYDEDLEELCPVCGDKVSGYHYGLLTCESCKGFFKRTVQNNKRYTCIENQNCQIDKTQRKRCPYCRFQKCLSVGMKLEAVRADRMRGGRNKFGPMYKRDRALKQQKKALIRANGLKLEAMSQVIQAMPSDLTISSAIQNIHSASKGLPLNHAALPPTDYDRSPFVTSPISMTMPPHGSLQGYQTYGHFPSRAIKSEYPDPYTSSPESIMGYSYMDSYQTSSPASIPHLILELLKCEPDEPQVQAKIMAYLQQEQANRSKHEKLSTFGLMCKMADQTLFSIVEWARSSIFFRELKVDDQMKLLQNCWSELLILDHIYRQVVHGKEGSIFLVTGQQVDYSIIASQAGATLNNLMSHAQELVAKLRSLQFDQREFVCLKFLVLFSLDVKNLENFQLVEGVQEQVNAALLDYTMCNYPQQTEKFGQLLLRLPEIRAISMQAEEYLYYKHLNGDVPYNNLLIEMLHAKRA
# [10] = biological target: Steroidogenic factor 1 (Homo sapiens) (UniProt Q13285); assay: inverse agonism at SF1 nuclear receptor – cell-based, luminescence, high throughput, counter-screen for LRH-1 inverse agonist project (AID 651614; in the data active means inhibition above about 44%;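 further: cells cotransfected with StAR promoter reporter and SF1 expression vector; 0% = vehicle on cells with receptor and 100% = vehicle on cells lacking receptor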); settings: cell-based SF1 luciferase reporter, at 3.6 µM, stronger effect = higher value
# Steroidogenic factor 1 (Homo sapiens), sequence (Q13285 whole entry, looked up, the tested form may be a part): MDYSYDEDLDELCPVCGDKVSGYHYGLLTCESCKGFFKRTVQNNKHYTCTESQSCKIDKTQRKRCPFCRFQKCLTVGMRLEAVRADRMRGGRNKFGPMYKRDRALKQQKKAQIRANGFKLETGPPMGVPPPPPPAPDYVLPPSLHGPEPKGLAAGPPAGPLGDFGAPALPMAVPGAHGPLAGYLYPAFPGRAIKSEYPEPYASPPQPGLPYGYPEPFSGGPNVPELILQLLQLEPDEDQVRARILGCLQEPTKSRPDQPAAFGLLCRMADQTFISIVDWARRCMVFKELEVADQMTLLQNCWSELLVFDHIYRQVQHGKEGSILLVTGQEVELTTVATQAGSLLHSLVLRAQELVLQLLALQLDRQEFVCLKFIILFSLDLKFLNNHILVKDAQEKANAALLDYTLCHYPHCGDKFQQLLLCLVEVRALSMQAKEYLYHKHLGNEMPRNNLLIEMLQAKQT
# [11] = compounds suppressing VP16-driven luciferase signal – cell-based, luminescence, high throughput, counter-screen for LRH-1 inverse agonist project (AID 651615; in the data active means inhibition above about 33%); settings: Gal4-VP16 luciferase reporter cells, at 3.6 µM, stronger effect = higher value
# [12] = VP16-driven transactivation reporter suppression – cell-based, luminescence, HEK293, counter-screen for COUP-TFII antagonist project (AID 687007; in the data active means inhibition above about 13%); settings: HEK293 Gal4-VP16 luciferase reporter, at 8.5 µM, stronger effect = higher value
# [13] = biological target: COUP transcription factor 2 (Homo sapiens) (UniProt P24468); assay: retest of COUP-TFII reporter suppressors – cell-based, luciferase reporter, HEK293, triplicate, confirmation (AID 687008;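 active means mean inhibition over three repeats above a set limit taken from the earlier primary screen, cut at about 38% in these data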;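 further: 100% = cells given the luciferase reporter alone without the COUP-TF2 vector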); settings: HEK293 NGFI-A luciferase reporter, luminescence; at 8.5 µM; stronger effect = higher value
# COUP transcription factor 2 (Homo sapiens), sequence (P24468 whole entry, looked up): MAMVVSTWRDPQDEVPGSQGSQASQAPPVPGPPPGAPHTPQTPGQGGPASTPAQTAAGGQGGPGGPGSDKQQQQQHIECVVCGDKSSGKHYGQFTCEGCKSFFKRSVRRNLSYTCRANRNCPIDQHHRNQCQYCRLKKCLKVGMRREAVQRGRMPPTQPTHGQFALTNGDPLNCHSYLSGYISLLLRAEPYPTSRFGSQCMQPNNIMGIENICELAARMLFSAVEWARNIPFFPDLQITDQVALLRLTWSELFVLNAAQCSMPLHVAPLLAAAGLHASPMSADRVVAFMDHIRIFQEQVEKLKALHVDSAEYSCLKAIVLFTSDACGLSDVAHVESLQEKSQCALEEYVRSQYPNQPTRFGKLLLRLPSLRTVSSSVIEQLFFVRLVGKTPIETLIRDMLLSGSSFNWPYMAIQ
# [14] = system: HIV-1 integrase (multimerization); assay: stimulation of HIV-1 integrase oligomerization – biochemical, TR-FRET, counter-screen for LEDGF/p75 integration inhibitor project (AID 1053131; in the data active means activation above about 8.9%); settings: TR-FRET HIV-1 integrase multimerization, at 7.7 µM, stronger effect = higher value
# [15] = compounds disturbing TR-FRET signal readout – biochemical, HIV-1 IN multimerization, artefact control for LEDGF/p75-dependent integration inhibitor project, confirmation (AID 1053135;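 active means inhibition above the mean over all tested compounds plus 3 SD, which no compound reached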;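 further: 0% = integrase with antibodies and DMSO and 100% = antibodies without integrase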); settings: TR-FRET optical interference counterscreen, at 7.7 µM, stronger effect = higher value
# [16] = system: HIV-1 integrase / human LEDGF/p75 complex; assay: blockers of LEDGF/p75-dependent integrase activity – biochemical, TR-FRET, confirmation (AID 1053136; in the data active means inhibition above about 14%); settings: TR-FRET LEDGF/p75-dependent HIV-1 integration, at 3.7 µM, stronger effect = higher value
smiles,measurement,setting,value
O=c1[nH]c(=S)[nH]c(O)c1N=Nc1cc(S(=O)(=O)Nc2ccc(Cl)cc2)ccc1Cl,inhibition,[1],40.5% (active)
COc1ccc(N2C(=O)/C(=C/c3ccco3)C(=O)NC2=S)cc1,inhibition,[2],50.7% (active)
same,inhibition,[3],55.3% (active)
same,inhibition,[4],17.3%
CC1=CC(=Cc2sc3ccccc3[n+]2C)C=C(C)O1,inhibition,[5],77.1% (active)
same,inhibition,[6],22.8% (active)
same,inhibition,[7],22.2% (active)
same,inhibition,[8],50.2% (active)
same,inhibition,[9],105% (active)
same,inhibition,[10],80.4% (active)
same,inhibition,[11],87.6% (active)
same,inhibition,[12],8.63%
same,inhibition,[13],55% (active)
O=[N+]([O-])c1ccc(NCc2ccccc2)c2nonc12,inhibition,[1],50.5% (active)
O=C1NC(=O)N(Cc2ccco2)C(=O)/C1=C\c1ccc(-c2ccc(F)cc2)o1,activation,[14],1.86%
same,inhibition,[15],-6.88%
same,inhibition,[16],11.9%
Oc1ccc(/C=N/NP(=S)(c2ccccc2)c2ccccc2)c(O)c1O,inhibition,[1],-8.43%
NP(=O)(OCCCc1ccccc1)Oc1ccccc1Cl (configuration not stated),inhibition,[1],86.4% (active)
Cc1ccccc1NP(=O)(Oc1ccccc1F)Oc1ccccc1F,inhibition,[1],43.5% (active)
Cc1oc(-c2ccccc2)nc1CN1C(=O)CN=C(c2ccccc2)c2ccccc21,inhibition,[1],66.1% (active)
Cc1cc(/C=C2/C(=O)NC(=O)N(Cc3ccco3)C2=O)c(C)n1-c1ccc(C(=O)O)cc1,activation,[14],5.24%
same,inhibition,[15],-26.4%
same,inhibition,[16],36.5% (active)
Cc1c(C(=O)O)cccc1-n1c(C)cc(/C=C2\C(=O)NC(=O)N(c3ccc4c(c3)OCO4)C2=O)c1C,activation,[14],0.15%
same,inhibition,[15],-0.77%
same,inhibition,[16],22.9% (active)

# Source: PubChem BioAssay
